Among all 16,000 compounds or so, about 5,100 (32%) were called active. About 25% were inconclusive and are not listed. The list shows a part of the results. A number with no mark means an inactive call. Calls follow the shape of the dose curve; as a rule, active = well fitted curve in the direction sought with a large enough effect; inconclusive = small, poorly fitted or top-dose-only effect, or effect the other way; inactive = no such curve, though single readings can be large or run the other way.
% is scaled to controls: 0 for no effect and ±100 for the full control effect.

The target in this experiment is Cytochrome P450 3A4 (Homo sapiens) (UniProt P08684). Nature of the experiment: Cytochrome panel assay with activity outcomes. The following applies: recombinant CYP, pro-luciferin dealkylation, luminescence, p450-cyp3a4; series mostly up to 57.1 µM.
Cytochrome P450 3A4 (Homo sapiens), sequence (P08684 whole entry, looked up): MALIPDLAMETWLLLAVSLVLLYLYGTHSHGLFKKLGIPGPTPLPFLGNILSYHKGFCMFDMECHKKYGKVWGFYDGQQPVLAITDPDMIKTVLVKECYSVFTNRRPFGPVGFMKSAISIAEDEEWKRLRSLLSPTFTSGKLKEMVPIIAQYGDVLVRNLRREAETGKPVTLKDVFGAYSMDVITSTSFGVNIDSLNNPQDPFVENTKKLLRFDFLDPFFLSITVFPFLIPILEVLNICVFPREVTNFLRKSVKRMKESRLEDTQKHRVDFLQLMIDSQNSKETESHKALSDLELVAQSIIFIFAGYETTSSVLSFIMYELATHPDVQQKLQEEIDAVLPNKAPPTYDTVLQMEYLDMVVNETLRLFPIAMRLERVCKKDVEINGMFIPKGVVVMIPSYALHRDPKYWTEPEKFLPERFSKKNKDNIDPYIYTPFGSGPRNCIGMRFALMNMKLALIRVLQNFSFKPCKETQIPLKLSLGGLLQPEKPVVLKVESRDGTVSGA
On to `CCNc1ncc2nc(-c3ccc(OC)cc3)c(=O)n(Cc3ccc(F)cc3)c2n1`, for which the AC50 result is “inactive”.

Regarding `O=C(OCCCN1CCCCC1)c1ccc(O)cc1`, the AC50 result is “inactive”. For the molecule `NS(=O)(=O)c1cc(Br)c(N=Nc2ccc(O)c3ncccc23)c(Br)c1`, the activity, negative = inhibition is -8.46% [at 11.4 µM]. With `Cc1c(O)c(=O)n(-c2ccccc2)n1C`, the AC50 result is “inactive”. Consider `CC(=O)OC[C@@H]1O[C@H](CCON=C(C)C)C=C[C@@H]1OC(C)=O`, for which the activity, negative = inhibition is -14.8% [at 11.4 µM].

Turning to `OCCN(CCO)c1ncnc2nc[nH]c12`, the activity, negative = inhibition was -5.25% [at 11.4 µM]. As to `O=C(O)Cn1ccnc1[N+](=O)[O-]`, the activity, negative = inhibition is 1.73% [at 11.4 µM].

For the molecule `C1CCc2nnnn2CC1`, the AC50 entry was “inactive”.

As to `C1CNCCOCCNCCN1`, the AC50 entry is “inactive”. `O=C(CSc1nnc(CNc2ccccc2)o1)N1CCCc2ccccc21`: the concentration at half-maximal activity (AC50) is 8.91 µM (active). Still for that read-out and setting: under `COc1cnc(-c2ccccn2)nc1Sc1c(Cl)cccc1Cl` stands “inactive”; under `Cc1cnc(CNc2cc(-c3ccc(C(=O)N(C)C)cc3)ncn2)cn1`, “inactive”; under `Cc1cc(C)cc(N(CC(=O)NCCSc2ccccn2)S(=O)(=O)c2ccccc2)c1`, 3.98 µM (active).

`Clc1ccc2c(N3CCC(CCC4CCN(c5ncnc6cc(Cl)ccc56)CC4)CC3)ncnc2c1`: the activity, negative = inhibition was -31.6% [at 11.4 µM]. On the same count and under the same terms, under `NNS(=O)(=O)c1cc(C(=O)O)cc(C(=O)O)c1` stands -6.08% [at 11.4 µM]. For the molecule `FC(F)(F)c1nc2ccccc2nc1N/N=C\c1ccccc1`, the AC50 is 15.8 µM (active). As for `O=C(NNC(=O)c1ccccc1-n1cccc1)c1ccc(Cl)c(Cl)c1`, the half-maximal activity concentration (AC50) is 15.8 µM (active). `COc1ccc(C(=O)CN(C(=O)c2ccc(Cl)cc2)N2C(=O)c3ccccc3C2=O)cc1`: the AC50 is 8.91 µM (active). With `CCCCCC1=C2CNC(C)(C(=O)OC)C=C2C(C)C1=O` (stereo not drawn), the AC50 was 12.6 µM (active).

Turning to `CCn1c(Cc2ccccc2)nnc1SCC(=O)NC(C)(C)C`, the AC50 was 11.2 µM (active). Regarding `COc1ccc(N(CC(=O)N/N=C/c2cccs2)S(=O)(=O)c2ccc(OC)c(OC)c2)cc1`, the AC50 is 1.12 µM (active). On the same count and under the same terms, under `CCN(CC)c1ccc(N2C(=O)/C(=C/c3cccnc3)SC2=S)cc1` stands 5.62 µM (active); under `CN1CCN(c2ncc3ncc(=O)n(CCC#N)c3n2)CC1`, “inactive”. Regarding `COCCN(C(=O)C(C)C)c1nnc(-c2ccc(C)cc2)s1`, the AC50 result was “inactive”. Take `CC(C)(C)N(NC(=O)Nc1ccccc1)C(=O)c1ccccc1Cl`: the concentration at half-maximal activity (AC50) was 14.1 µM (active). The same measure, in the same setting: under `CCc1c(C)nc2ccc(Br)cc2c1Cl` stands “inactive”. With `COc1ccc(C[C@@](C)(N)C(=O)O)cc1OC`, the AC50 result is “inactive”.

Regarding `CCOC(=O)c1[nH]c2ccc(OC)cc2c1NC(=O)c1ccc2c(c1)OCO2`, the half-maximal activity concentration (AC50) was 1.41 µM (active).

As for `CCC1(C)Cc2c(sc3nnn(CC(=O)Nc4ccc(C)cc4)c(=O)c23)CO1` (stereo not drawn), the AC50 is 14.1 µM (active). Same read-out and setting: under `COC(=O)C1(C)C=C2C(=C(c3ccccc3)C(=O)C2C)CN1` (stereo not drawn) stands 10 µM (active). As to `NCCCCNCCCN`, the AC50 result was “inactive”. For `CC(=O)O[C@]12CC[N@+]3(C)CCCC[C@@H]3[C-]1Nc1ccccc12`, the activity, negative = inhibition was 0.352% [at 11.4 µM]. In the case of `CCOC(=O)N/N=C1/C[C@@H](O)[C@@H](O)[C@@H]2[C@@H]3C(=O)N(Cc4ccccc4)C(=O)[C@H]3CC[C@H]12`, the activity, negative = inhibition was -22% [at 11.4 µM]. Regarding `NCCNc1ncnc2ccc(Cl)cc12`, the activity, negative = inhibition is -27.5% [at 11.4 µM]. As for `O=C(c1csnn1)N1CCC[C@@]2(CCN(Cc3nccs3)C2)C1`, the AC50 was 15.8 µM (active).

As for `CC1(C)O[C@@H]2O[C@H]([C@H](O)CO/N=C3/[C@H]4O[C@@H]4[C@@H](O)[C@H]4[C@H]3CCn3c(=O)n(-c5ccccc5)c(=O)n34)[C@@H](O)[C@@H]2O1`, the activity, negative = inhibition was -8.83% [at 11.4 µM].

Consider `COCCn1c(=O)c(-c2cccc(C#N)c2)nc2cnc(OCc3ccccc3)nc21`, for which the AC50 was 10 µM (active).

Turning to `Cc1ccc(C(=O)NCc2ccc(N3CCN(C(=O)OC(C)(C)C)CC3)cc2)cc1`, the AC50 entry was “inactive”. For the molecule `CCN(CC)c1ccc(NC(=O)c2cccc(F)c2)c(C)c1`, the activity, negative = inhibition was 2.35% [at 2.29 µM]. With `CCOC(=O)c1sc(NC(=O)CSc2n[nH]c(-c3ccc(Cl)cc3Cl)n2)c(C#N)c1C`, the concentration at half-maximal activity (AC50) is 10 µM (active). For `Cc1cc(NC(=O)Nc2ccc3c(ccn3C)c2)sn1`, the half-maximal activity concentration (AC50) was 12.6 µM (active). Regarding `Cc1ccc(-n2cnc(=O)c3cccnc32)cc1`, the activity, negative = inhibition is -3.53% [at 2.29 µM].

For the molecule `O=C(/C=C\c1ccc(O)c(O)c1)O[C@@H](Cc1ccc(O)c(O)c1)C(=O)O`, the AC50 result is “inactive”. For `COCCNc1ccnc(-c2cccc(NS(C)(=O)=O)c2)n1`, the AC50 is 25.1 µM (active). Consider `CCOc1ccc(NC(=O)N2CCC(c3ccc(C)cc3)C2)cc1` (stereo not drawn), for which the AC50 result is “inactive”.

For `O=C(Nc1ccccc1)N1CCCC2(CCN(C(=O)c3csnn3)CC2)C1`, the AC50 was 15.8 µM (active). The same measure, in the same setting: under `COC(=O)Cn1c(=N)n(CCN2CCCCC2)c2ccccc21` stands “inactive”; under `C[C@@H](C(=O)Nc1ccc2ccccc2c1)[C@H]1C[C@]1(C)[C@H](NC(=O)c1cnccn1)c1ccccc1`, 0.631 µM (active). Take `Cc1sc2nc(C3CC3)nc(SCC(=O)N3CC(=O)Nc4ccccc43)c2c1C`: the AC50 is 2.24 µM (active). For the molecule `Nc1[nH]n2c(=O)cc(-c3ccccc3)nc2c1N=Nc1ccccc1`, the activity, negative = inhibition was -10.8% [at 2.29 µM]. For the molecule `COc1cc(-c2nnc(COC(=O)c3c4c(nc5ccccc35)CCCC4)o2)cc(OC)c1OC`, the half-maximal activity concentration (AC50) is 4.47 µM (active).

Turning to `N[C@H](C(=O)O)c1cccc(O)c1`, the AC50 entry is “inactive”. In the case of `Cc1ccc(C)c(-c2cc(C(=O)Nc3sc(C)c(C)c3C(N)=O)c3ccccc3n2)c1`, the half-maximal activity concentration (AC50) is 2.82 µM (active). Same read-out and setting: under `COc1ccc2c(C)cc(N3CCOCC3)nc2c1` stands “inactive”; under `COc1c(Cl)cc(Cl)cc1CNCCNCCO`, “inactive”. Take `CCc1c(C)c(C#N)c2nc3ccccc3n2c1Nc1c(C)n(C)n(-c2ccccc2)c1=O`: the half-maximal activity concentration (AC50) is 7.94 µM (active). Take `COC(=O)C(C)(C(=O)OC)c1ccc([N+](=O)[O-])cn1`: the AC50 result was “inactive”. In the case of `COCOc1cc(OC)ccc1C(=O)/C=C\c1ccc2c(c1)OCO2`, the AC50 is 1 µM (active). As for `C[C@@H]1C(=O)N(C)C(=O)c2nc[nH]c21`, the AC50 entry is “inactive”. Consider `COc1ccc(NC(=O)N2CC3(CCN(C(=O)c4cnccn4)CC3)C2)cc1`, for which the AC50 entry was “inactive”.

In the case of `C=CCCC(=O)Nc1nc(C)c(-c2csc(Nc3ccc(Cl)cc3)n2)s1`, the AC50 was 10 µM (active). The same measure, in the same setting: under `COc1cccc(C(=O)N2N=C(c3cccc(OC)c3)CC2(O)C(F)(F)F)c1` (stereo not drawn) stands 7.94 µM (active); under `Nc1ncnc2c1cnn2-c1ccccc1`, “inactive”; under `CCC(C)N1C(=O)S/C(=C/c2ccc(Sc3nc4ccccc4[nH]3)o2)C1=O` (stereo not drawn), 1.12 µM (active). With `Cc1ccc(NC(=O)C(=O)NCc2ccc(/C=C(/C#N)C(=O)NCc3cccnc3)o2)cc1`, the concentration at half-maximal activity (AC50) was 1.41 µM (active).

For `COCCn1c(=O)c(-c2cccc(C#N)c2)nc2cnc(N3CCOCC3)nc21`, the AC50 result is “inactive”. Still for that read-out and setting: under `CCC(NC(=O)C1(C)CC1(Br)Br)c1ccc(C)cc1` (stereo not drawn) stands 3.98 µM (active); under `O=[N+]([O-])C(/C=C(\Cl)[N+](=O)[O-])=C1N(Cc2ccc(Cl)nc2)CCN1Cc1ccc(Cl)nc1`, 14.1 µM (active). As for `Cc1ccc(C(C(=O)NCc2ccco2)N(C(=O)CNC(=O)c2cccs2)c2ccc(C)cc2C)cc1` (stereo not drawn), the half-maximal activity concentration (AC50) is 1 µM (active). Turning to `CCCNC(=O)Nc1ccc2c(c1)nc(C)n2C`, the AC50 result was “inactive”. `O=C(c1cc(C(F)(F)F)cc(C(F)(F)F)c1)N1CCC[C@@]2(CCN(c3ccncc3)C2)C1`: the AC50 was 6.31 µM (active). In the case of `COC(=O)c1nn(-c2ccccc2)c(=O)cc1Oc1ccccc1`, the activity, negative = inhibition is -20.9% [at 11.4 µM]. Take `C[C@H]1[C@@H](O)[C@@H](C)\C=C/C=C\C=C/C=C\C=C/C=C\C=C/[C@@H](O[C@H]2O[C@@H](C)[C@@H](O)[C@@H](N)[C@@H]2O)C[C@@H]2O[C@](O)(C[C@@H](O)C[C@@H](O)[C@@H](O)CC[C@@H](O)C[C@@H](O)CC(=O)O[C@H]1C)C[C@@H](O)[C@H]2C(=O)O` (stereo in doubt): the AC50 entry is “inactive”. Take `CCOc1nnc(C)c2c(C)n(-c3ccc(Cl)cc3)nc12`: the AC50 entry is “inactive”. Same read-out and setting: under `NCC[C@H]1CCC[C@H](CCN)N1` stands “inactive”; under `CC1Cc2ccccc2N1C(=O)Cn1cc([N+](=O)[O-])cn1` (stereo not drawn), “inactive”. As for `O=C(/C=C/c1ccccc1)N1CCN(Cc2nc3ccccc3c(=O)[nH]2)CC1`, the AC50 entry was “inactive”. Turning to `CCOc1ccc(S(=O)(=O)NCc2ccc(F)cc2)c2cccnc12`, the AC50 is 15.8 µM (active). Regarding `CN(C)Cc1cc(Cl)c(O)c(CN(C)C)c1`, the activity, negative = inhibition was -5.94% [at 11.4 µM].

Consider `COc1ccc(-c2nc3c([nH]2)c(=O)n(C)c(=O)n3C)c(OC)c1`, for which the AC50 was 1.58 µM (active). Turning to `COC(=O)[C@@]1(Cc2ccccc2)[C@H]2c3cc(C(=O)N4CCCC4)[nH]c3C[C@H]2CN1C(=O)c1ccccc1`, the AC50 was 2.51 µM (active). `CC(CC(=O)Nc1ccc(Cl)c([N+](=O)[O-])c1)c1ccccc1` (stereo not drawn): the AC50 was 10 µM (active). As to `COc1ccccc1-c1cncnc1NCc1cnc(C)cn1`, the concentration at half-maximal activity (AC50) was 1.26 µM (active). As to `CCOC(=O)c1cc(CC)sc1NC(=O)c1cc(OCC)c(OCC)c(OCC)c1`, the AC50 was 22.4 µM (active). `COc1ccc2c(c1)CCCC21NC(=O)N(CC(N)=O)C1=O` (stereo not drawn): the AC50 entry was “inactive”.

In the case of `Nc1ccc(C(=O)C[C@H](N)C(=O)O)cc1O`, the activity, negative = inhibition is -6.46% [at 11.4 µM]. Regarding `c1ccc2sc(SCSc3nc4ccccc4s3)nc2c1`, the half-maximal activity concentration (AC50) was 3.16 µM (active). `Cn1c(=O)n(-c2ccc(Cl)cc2)c(=O)c2c3c(sc21)COC(C)(C)C3`: the AC50 result was “inactive”. Consider `CCOC(=O)Nc1ccc2c(c1)OCO2`, for which the concentration at half-maximal activity (AC50) is 14.1 µM (active). In the case of `O=C(Nc1ccccc1)[C@@]12C[C@@H]1/C(=N/O)c1ccccc1O2`, the AC50 entry is “inactive”. Still for that read-out and setting: under `CCOC(=O)CC1NC(=O)c2ccccc21` (stereo not drawn) stands “inactive”; under `CC(=O)NN1C(=O)/C(=C\c2ccc(C)cc2)SC1=S`, “inactive”; under `COc1ccc(N(CC(=O)NCc2cccc(OC)c2)S(=O)(=O)c2c(C)noc2C)cc1`, 1.78 µM (active).

Values taken from PubChem BioAssay AID1851 (National Center for Advancing Translational Sciences (NCATS), 2009).
